From publication PMC7862700, “An all-to-all approach to the identification of sequence-specific readers for epigenetic DNA modifications on cytosine”

Key:
Assay in all cases: DAPPL (digital affinity profiling via proximity ligation, sequencing); 10 mM Tris-HCl pH 7.5, 50 mM NaCl, 1 mM DTT, 4% glycerol, room temperature, 30 min; GST-TFs on glutathione beads, 16-mer random dsDNA library, 0.1% formaldehyde crosslink after washing; high values mean tight binding
Settings in all cases: protein: recombinant; tags: N-terminal GST; dsDNA, one strand shown
FLI1 = target: T1, FLI1 (Homo sapiens, UniProt Q01543 1-452)
T1 sequence: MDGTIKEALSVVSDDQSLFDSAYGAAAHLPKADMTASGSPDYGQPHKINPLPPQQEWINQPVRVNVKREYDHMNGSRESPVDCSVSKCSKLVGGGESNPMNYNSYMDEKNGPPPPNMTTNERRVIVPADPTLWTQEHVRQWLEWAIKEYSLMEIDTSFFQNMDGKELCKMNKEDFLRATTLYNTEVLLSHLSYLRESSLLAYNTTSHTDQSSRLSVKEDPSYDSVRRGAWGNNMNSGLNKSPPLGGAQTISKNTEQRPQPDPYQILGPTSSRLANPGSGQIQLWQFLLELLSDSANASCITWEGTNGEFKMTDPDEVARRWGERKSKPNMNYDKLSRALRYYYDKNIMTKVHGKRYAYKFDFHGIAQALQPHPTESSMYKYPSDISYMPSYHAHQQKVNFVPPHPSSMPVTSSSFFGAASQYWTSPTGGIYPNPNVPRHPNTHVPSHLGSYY
In short: (§1)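 Sequencing on an Illumina NextSeq500 followed washing, crosslinking with 0.1% formaldehyde, proximity ligation (BsaI/T4 ligase, 1 h, 37 °C) and PCR amplification of pools that had been incubated for 30 min at room temperature with 200 nmole of a random double-stranded 16-mer DNA library in Tris/NaCl/DTT/glycerol buffer. Each pool held DNA-barcoded human transcription factors, expressed in yeast as GST fusions and captured on glutathione beads, plus a tag-only sample. Binding signal is a hexamer's read frequency for a factor divided by its frequency in the tag-only sample.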

ELK1 = target: T2, ELK1 (Homo sapiens, UniProt P19419 1-428)
T2 sequence: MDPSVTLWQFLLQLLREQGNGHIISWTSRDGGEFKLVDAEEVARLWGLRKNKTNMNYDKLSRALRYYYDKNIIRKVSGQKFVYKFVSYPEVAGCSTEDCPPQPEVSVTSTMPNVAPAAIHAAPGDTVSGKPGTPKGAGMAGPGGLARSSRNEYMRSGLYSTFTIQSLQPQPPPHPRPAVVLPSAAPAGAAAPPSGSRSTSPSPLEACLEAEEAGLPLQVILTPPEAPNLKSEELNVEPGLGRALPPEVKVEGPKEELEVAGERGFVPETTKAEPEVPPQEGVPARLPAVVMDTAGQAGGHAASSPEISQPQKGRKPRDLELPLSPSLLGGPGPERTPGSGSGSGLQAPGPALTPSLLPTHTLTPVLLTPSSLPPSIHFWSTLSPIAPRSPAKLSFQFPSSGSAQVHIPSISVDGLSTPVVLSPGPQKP
In short: as §1

GABPA = target: T3, GABPA (Homo sapiens, UniProt Q06546 1-454)
T3 sequence: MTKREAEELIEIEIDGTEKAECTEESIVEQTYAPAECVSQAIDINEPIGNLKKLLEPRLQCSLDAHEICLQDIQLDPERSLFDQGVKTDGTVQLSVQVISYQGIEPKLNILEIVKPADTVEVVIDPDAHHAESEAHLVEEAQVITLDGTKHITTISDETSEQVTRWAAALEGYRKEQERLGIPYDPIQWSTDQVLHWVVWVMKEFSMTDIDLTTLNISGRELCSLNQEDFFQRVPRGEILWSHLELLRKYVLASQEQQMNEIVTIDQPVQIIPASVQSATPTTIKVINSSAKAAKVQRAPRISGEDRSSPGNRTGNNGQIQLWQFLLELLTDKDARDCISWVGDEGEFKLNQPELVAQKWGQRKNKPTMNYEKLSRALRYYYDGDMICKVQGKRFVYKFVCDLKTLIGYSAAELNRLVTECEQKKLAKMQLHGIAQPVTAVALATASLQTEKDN
In short: as §1

ERG = target: T4, ERG (Homo sapiens, UniProt P11308 1-479)
T4 sequence: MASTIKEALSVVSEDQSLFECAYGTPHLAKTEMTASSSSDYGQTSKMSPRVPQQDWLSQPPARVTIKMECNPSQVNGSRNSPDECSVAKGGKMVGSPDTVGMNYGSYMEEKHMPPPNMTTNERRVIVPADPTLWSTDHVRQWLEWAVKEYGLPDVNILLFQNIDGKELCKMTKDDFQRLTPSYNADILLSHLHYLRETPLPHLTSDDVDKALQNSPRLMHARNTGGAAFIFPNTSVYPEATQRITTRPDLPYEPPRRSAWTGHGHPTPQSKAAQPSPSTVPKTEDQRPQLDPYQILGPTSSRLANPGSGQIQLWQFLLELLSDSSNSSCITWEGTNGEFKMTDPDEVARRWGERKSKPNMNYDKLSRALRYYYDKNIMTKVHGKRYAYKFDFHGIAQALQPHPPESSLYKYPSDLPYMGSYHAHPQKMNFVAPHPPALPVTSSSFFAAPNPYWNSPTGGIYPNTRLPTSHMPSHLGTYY
In short: as §1

ELF1 = ELF1 (Homo sapiens, UniProt P32519 1-619)
Sequence of ELF1 (P32519 whole entry): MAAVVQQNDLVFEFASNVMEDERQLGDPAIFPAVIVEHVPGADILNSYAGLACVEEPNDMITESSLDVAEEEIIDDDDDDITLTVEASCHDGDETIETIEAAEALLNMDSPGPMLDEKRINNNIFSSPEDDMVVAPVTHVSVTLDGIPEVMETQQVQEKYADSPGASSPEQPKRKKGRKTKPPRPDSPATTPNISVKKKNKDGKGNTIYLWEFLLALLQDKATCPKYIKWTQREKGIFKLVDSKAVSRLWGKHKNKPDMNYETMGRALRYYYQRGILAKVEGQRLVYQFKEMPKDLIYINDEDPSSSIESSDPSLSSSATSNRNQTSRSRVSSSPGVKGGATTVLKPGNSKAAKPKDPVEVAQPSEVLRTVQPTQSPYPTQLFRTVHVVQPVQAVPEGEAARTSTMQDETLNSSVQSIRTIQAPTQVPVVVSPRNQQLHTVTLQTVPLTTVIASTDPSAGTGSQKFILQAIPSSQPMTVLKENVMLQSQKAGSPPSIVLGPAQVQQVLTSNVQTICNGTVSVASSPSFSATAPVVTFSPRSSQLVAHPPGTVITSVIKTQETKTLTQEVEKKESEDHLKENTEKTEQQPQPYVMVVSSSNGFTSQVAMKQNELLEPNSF
In short: as §1

EHF = target: T5, EHF (Homo sapiens, UniProt Q9NZC4 1-300)
T5 sequence: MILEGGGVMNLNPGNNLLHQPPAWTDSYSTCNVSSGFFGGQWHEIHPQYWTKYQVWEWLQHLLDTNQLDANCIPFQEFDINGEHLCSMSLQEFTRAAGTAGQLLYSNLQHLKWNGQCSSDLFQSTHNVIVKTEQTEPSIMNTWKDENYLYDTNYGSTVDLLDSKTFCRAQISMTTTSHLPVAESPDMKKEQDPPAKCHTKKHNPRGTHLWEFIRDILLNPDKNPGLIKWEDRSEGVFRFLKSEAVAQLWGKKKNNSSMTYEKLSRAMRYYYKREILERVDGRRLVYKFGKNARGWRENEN
In short: as §1

SPI1 = SPI1 (Homo sapiens, UniProt P17947 1-270)
In short: as §1

SPIB = SPIB (Homo sapiens, UniProt Q01892 1-262)
Sequence of SPIB (Q01892 whole entry): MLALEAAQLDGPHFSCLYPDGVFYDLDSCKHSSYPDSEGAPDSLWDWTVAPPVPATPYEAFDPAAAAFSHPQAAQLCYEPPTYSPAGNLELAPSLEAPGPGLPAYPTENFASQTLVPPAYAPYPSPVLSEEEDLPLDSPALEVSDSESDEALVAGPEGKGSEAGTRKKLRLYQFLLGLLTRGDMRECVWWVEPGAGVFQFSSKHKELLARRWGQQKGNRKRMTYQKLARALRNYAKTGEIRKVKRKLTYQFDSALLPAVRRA
In short: as §1

ELK3 = target: T6, ELK3 (Homo sapiens, UniProt P41970 1-407)
T6 sequence: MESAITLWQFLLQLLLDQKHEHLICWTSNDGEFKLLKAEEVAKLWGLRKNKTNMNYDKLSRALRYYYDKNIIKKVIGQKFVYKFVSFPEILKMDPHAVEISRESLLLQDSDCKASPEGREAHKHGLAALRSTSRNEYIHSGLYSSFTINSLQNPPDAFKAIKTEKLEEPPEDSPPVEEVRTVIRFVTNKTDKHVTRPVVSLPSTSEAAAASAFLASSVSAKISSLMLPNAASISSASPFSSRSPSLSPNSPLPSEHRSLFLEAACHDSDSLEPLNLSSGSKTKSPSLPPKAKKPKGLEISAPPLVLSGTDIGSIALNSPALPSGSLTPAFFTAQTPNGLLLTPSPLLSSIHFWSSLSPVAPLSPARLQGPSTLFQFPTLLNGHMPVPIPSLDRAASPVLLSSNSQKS
In short: as §1

## TCCGCC
FLI1
  binding signal: 1.57 fold enrichment (6-mer frequency, TF over GST control)
ELK1
  binding signal: 1.61 fold enrichment (6-mer frequency, TF over GST control)
GABPA
  binding signal: 1.53 fold enrichment (6-mer frequency, TF over GST control)
ERG
  binding signal: 1.69 fold enrichment (6-mer frequency, TF over GST control)
ELF1
  binding signal: 1.7 fold enrichment (6-mer frequency, TF over GST control)
EHF
  binding signal: 1.73 fold enrichment (6-mer frequency, TF over GST control)
SPI1
  binding signal: 1.48 fold enrichment (6-mer frequency, TF over GST control)
SPIB
  binding signal: 1.54 fold enrichment (6-mer frequency, TF over GST control)
ELK3
  binding signal: 1.86 fold enrichment (6-mer frequency, TF over GST control)
